{"source": "the supplement of paper PMC8728848", "binders": {"B1": {"name": "BT3172pd (Bacteroides thetaiotaomicron) (protein)", "chain": "MLPLRAEHYYYKQISLKEGLPSNVRCILRDEQGFIWIGTKAGLGKFDGHQLKRYKHQANDPHSLLHNLIYQIAEDKQHNIWILTEKGIARYQQQSNNFTFPTDEEGNYITAYSFCLVPDGILFGGKDRIYKYSYKDSSLRLLQYFNANSFKITALSVWDSKTLLCCSRWTGLYLVDLQTGEHRRPPFDCGPEITSMITDSKNRIWIAPYSGGLRCYSRDGKLSASYTTHNSSLSNDIVLSLAEREEQLWIGTDGGGINILHPETGEISQLEYIPGRENYSLPANSILCLHNDYNNNVWAGSTCNGLISIREVSMKTYTDVVPGNDRGLSNGTVRSLYRQSPDSIWIGTDGGGINLFSPHTEKFTHYSSTWGDKVAFISGFTPGKLLISLFSKGVFVFNPATGEKQPFTIIDKETTTRLCNRGKSVNLYQNTPNTVLFLGDHIYQYHLKEKKFSTITEEEGKDIVGTLVPFDHQENLTYINDIKHIYELDDQTSRLKTVFECYTDTVISSVSHDEQGHFWIGSNFGLIHYDPVLKSRTLVPTNLFTEINMVLCDQKGKVWIGVDNMLFAYFIKEQKFVLFGESNGAIQNEYLPNARLVNEQGDAYIGGVKGMLRIDGQLLLNTSEMPELQLLDITINGESANHEWYNHPAKISVPWNSNISIRIMSREEDIFRQKIYRYQIEGLNNEYTESYNPELVIRSLLPGSYRIMASCTAKDGSWIPDQQVLELTVLPPWYRTHHHHHH"}}, "assay_in_all_cases": "glycan array binding signal (z-score within array); higher = stronger binding", "details_in_all_cases": "glycan notation: IUPAC condensed, linker removed", "key": {"[1]": {"molecular_target": "Fuc(a1-2)Gal(b1-3)GalNAc(b1-3)Gal", "how_it_was_run": "(§1)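 Negative Z-scores can be read as non-binding. The Z-score is calculated within each array and then averaged across arrays of one protein sequence at different concentrations or buffers and across linkers. Arrays, 3228 in all, were curated from the Consortium for Functional Glycomics database and kept only where the protein sequence was available.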"}, "[2]": {"molecular_target": "Fuc(a1-2)Gal(b1-4)GlcNAc(b1-3)Gal(b1-4)GlcNAc(b1-3)Gal(b1-4)GlcNAc", "how_it_was_run": "as §1"}, "[3]": {"molecular_target": "Fuc(a1-2)Gal(b1-4)GlcNAc(b1-3)GalNAc", "how_it_was_run": "as §1"}, "[4]": {"molecular_target": "Fuc(a1-2)Gal(b1-4)[Fuc(a1-3)]GlcNAc(b1-3)Gal(b1-4)[Fuc(a1-3)]GlcNAc", "how_it_was_run": "as §1"}, "[5]": {"molecular_target": "Fuc(a1-2)[Gal(a1-3)]Gal(b1-3)GalNAc", "how_it_was_run": "as §1"}, "[6]": {"molecular_target": "Fuc(a1-2)[Gal(a1-3)]Gal(b1-4)GlcNAc", "how_it_was_run": "as §1"}, "[7]": {"molecular_target": "Fuc(a1-2)[Gal(a1-3)]Gal(b1-4)GlcNAc(b1-3)[Fuc(a1-2)[Gal(a1-3)]Gal(b1-4)GlcNAc(b1-6)]GalNAc", "how_it_was_run": "as §1"}, "[8]": {"molecular_target": "Fuc(a1-2)[Gal(a1-3)]Gal(b1-4)[Fuc(a1-3)]GlcNAc(b1-3)GalNAc", "how_it_was_run": "as §1"}, "[9]": {"molecular_target": "Fuc(a1-2)[GalNAc(a1-3)]Gal(b1-4)GlcNAc", "how_it_was_run": "as §1"}, "Fuc(a1-3)GlcNAc": {"molecular_target": "Fuc(a1-3)GlcNAc", "how_it_was_run": "as §1"}, "[10]": {"molecular_target": "Fuc(a1-3)[Gal(b1-4)]GlcNAc(b1-2)Man(a1-3)[Fuc(a1-3)[Gal(b1-4)]GlcNAc(b1-2)Man(a1-6)]Man(b1-4)GlcNAc(b1-4)[Fuc(a1-6)]GlcNAc", "how_it_was_run": "as §1"}, "Gal(a1-2)Gal": {"molecular_target": "Gal(a1-2)Gal", "how_it_was_run": "as §1"}, "Gal(a1-3)Gal(b1-4)Glc": {"molecular_target": "Gal(a1-3)Gal(b1-4)Glc", "how_it_was_run": "as §1"}, "Gal(a1-3)Gal(b1-4)GlcNAc": {"molecular_target": "Gal(a1-3)Gal(b1-4)GlcNAc", "how_it_was_run": "as §1"}, "[11]": {"molecular_target": "Gal(a1-3)Gal(b1-4)[Fuc(a1-3)]GlcNAc(b1-2)Man(a1-3)[Gal(a1-3)Gal(b1-4)[Fuc(a1-3)]GlcNAc(b1-2)Man(a1-6)]Man(b1-4)GlcNAc(b1-4)GlcNAc", "how_it_was_run": "as §1"}, "[12]": {"molecular_target": "Gal(a1-3)[Gal(a1-4)]Gal(b1-4)GlcNAc", "how_it_was_run": "as §1"}, "[13]": {"molecular_target": "Gal(b1-3)GlcNAc(b1-6)[Gal(b1-3)]GalNAc", "how_it_was_run": "as §1"}, "[14]": {"molecular_target": "Gal(b1-4)GlcNAc(b1-2)Man(a1-3)[Gal(b1-4)GlcNAc(b1-2)Man(a1-6)]Man(b1-4)GlcNAc(b1-4)[Fuc(a1-6)]GlcNAc", "how_it_was_run": "as §1"}, "[15]": {"molecular_target": "Gal(b1-4)GlcNAc(b1-2)Man(a1-3)[Man(a1-6)]Man(b1-4)GlcNAc(b1-4)GlcNAc", "how_it_was_run": "as §1"}, "[16]": {"molecular_target": "Gal(b1-4)GlcNAc(b1-2)Man(a1-6)[GlcNAc(b1-2)Man(a1-3)]Man(b1-4)GlcNAc(b1-4)GlcNAc", "how_it_was_run": "as §1"}, "[17]": {"molecular_target": "Gal(b1-4)GlcNAc(b1-2)[Gal(b1-4)GlcNAc(b1-4)]Man(a1-3)[GlcNAc(b1-4)][Gal(b1-4)GlcNAc(b1-2)Man(a1-6)]Man(b1-4)GlcNAc(b1-4)GlcNAc", "how_it_was_run": "as §1"}, "[18]": {"molecular_target": "Gal(b1-4)GlcNAc(b1-3)Gal(b1-4)GlcNAc(b1-3)Gal(b1-4)GlcNAc(b1-3)Gal(b1-4)GlcNAc(b1-3)Gal(b1-4)GlcNAc(b1-2)Man(a1-3)[Gal(b1-4)GlcNAc(b1-3)Gal(b1-4)GlcNAc(b1-3)Gal(b1-4)GlcNAc(b1-3)Gal(b1-4)GlcNAc(b1-3)Gal(b1-4)GlcNAc(b1-2)Man(a1-6)]Man(b1-4)GlcNAc(b1-4)GlcNAc", "how_it_was_run": "as §1"}, "[19]": {"molecular_target": "Gal(b1-4)GlcNAc(b1-3)Gal(b1-4)GlcNAc(b1-3)GalNAc", "how_it_was_run": "as §1"}, "[20]": {"molecular_target": "Gal(b1-4)GlcNAc(b1-3)Gal(b1-4)[Fuc(a1-3)]GlcNAc(b1-3)Gal(b1-4)[Fuc(a1-3)]GlcNAc", "how_it_was_run": "as §1"}, "Gal3S(b1-4)GlcNAc": {"molecular_target": "Gal3S(b1-4)GlcNAc", "how_it_was_run": "as §1"}, "GalNAc(a1-3)GalNAc": {"molecular_target": "GalNAc(a1-3)GalNAc", "how_it_was_run": "as §1"}, "[21]": {"molecular_target": "GalNAc(b1-4)GlcNAc(b1-2)Man(a1-3)[GalNAc(b1-4)GlcNAc(b1-2)Man(a1-6)]Man(b1-4)GlcNAc(b1-4)GlcNAc", "how_it_was_run": "as §1"}}, "note": "The sample as a whole holds a higher share of the strongest signals than the screen did."}
{"binder": "B1", "values": [{"measurement": "glycan array binding signal (z-score)", "setting": "[1]", "result": -1.16}, {"measurement": "glycan array binding signal (z-score)", "setting": "[2]", "result": -0.03}, {"measurement": "glycan array binding signal (z-score)", "setting": "[3]", "result": -0.024}, {"measurement": "glycan array binding signal (z-score)", "setting": "[4]", "result": -0.649}, {"measurement": "glycan array binding signal (z-score)", "setting": "[5]", "result": 0.258}, {"measurement": "glycan array binding signal (z-score)", "setting": "[6]", "result": -0.52}, {"measurement": "glycan array binding signal (z-score)", "setting": "[7]", "result": 5.41}, {"measurement": "glycan array binding signal (z-score)", "setting": "[8]", "result": -0.194}, {"measurement": "glycan array binding signal (z-score)", "setting": "[9]", "result": -0.511}, {"measurement": "glycan array binding signal (z-score)", "setting": "Fuc(a1-3)GlcNAc", "result": -0.076}, {"measurement": "glycan array binding signal (z-score)", "setting": "[10]", "result": 2.04}, {"measurement": "glycan array binding signal (z-score)", "setting": "Gal(a1-2)Gal", "result": -0.237}, {"measurement": "glycan array binding signal (z-score)", "setting": "Gal(a1-3)Gal(b1-4)Glc", "result": -0.327}, {"measurement": "glycan array binding signal (z-score)", "setting": "Gal(a1-3)Gal(b1-4)GlcNAc", "result": -0.339}, {"measurement": "glycan array binding signal (z-score)", "setting": "[11]", "result": 2.4}, {"measurement": "glycan array binding signal (z-score)", "setting": "[12]", "result": 2.39}, {"measurement": "glycan array binding signal (z-score)", "setting": "[13]", "result": -0.299}, {"measurement": "glycan array binding signal (z-score)", "setting": "[14]", "result": -0.075}, {"measurement": "glycan array binding signal (z-score)", "setting": "[15]", "result": -0.349}, {"measurement": "glycan array binding signal (z-score)", "setting": "[16]", "result": 0.924}, {"measurement": "glycan array binding signal (z-score)", "setting": "[17]", "result": -0.47}, {"measurement": "glycan array binding signal (z-score)", "setting": "[18]", "result": 5.07}, {"measurement": "glycan array binding signal (z-score)", "setting": "[19]", "result": -0.264}, {"measurement": "glycan array binding signal (z-score)", "setting": "[20]", "result": -0.565}, {"measurement": "glycan array binding signal (z-score)", "setting": "Gal3S(b1-4)GlcNAc", "result": 0.279}, {"measurement": "glycan array binding signal (z-score)", "setting": "GalNAc(a1-3)GalNAc", "result": -0.288}, {"measurement": "glycan array binding signal (z-score)", "setting": "[21]", "result": -0.134}]}
